This is an account of results in PubChem BioAssay (EPA / NIEHS).

Activity calls are given as the source filed them. How the source made its calls: active means hit-call score of the fitted dose curve at least 0.9, where 1 is the maximum; inactive means score below 0.9.

Read-out in this assay: ABC Transporter (ABCC2), ABCC2 (gene 1244)
As to the kind of experiment: LTEA_HepaRG_ABCC2: Life Technologies and Expression Analysis (LTEA) Assay for ABC Transporter (ABCC2) using HepaRG (AID 2283464). As to conditions: mRNA level, 48 h; actives raise or lower the signal. As to the method:
LTEA_HepaRG is a cell based, multiplexed-readout assay that uses HepaRG, a human liver cell line, with measurements taken at 48 hours after chemical dosing on a 96-well plate.LTEA_HepaRG_ABCC2 is one of 102 assay component(s) measured in the LTEA HepaRG cell culture assay. It is a marker of Steatosis/NR mediated transport.Data from the assay component LTEA_HepaRG_ABCC2 was analyzed into 1 endpoint. This assay endpoint, LTEA_HepaRG_ABCC2, was analyzed with bidirectional fitting relative to DMSO as the negative control and baseline of activity. Using a type of inducible reporter, measures of mRNA induction for gain or loss-of-signal activity can be used to understand regulation of transcription factor activity. To generalize the intended target to other relatable targets, this assay endpoint is annotated to the transporter intended target family, where the subfamily is ABC transporter.
A total of 1060 chemcials from the ToxCast library were tested in eight-point concentration-response experiments. Cell culture and cytotoxicity assays were conducted at Thermo Fisher Scientific's Custom Services facility (Madison, WI). A single lot of human HepaRG cells (Thermo Fisher Scientific, Frederick, MD) was used for the cell culture experiments. 96-well format collagen type I coated plates of human HepaRG cells were prepared using established methods. Briefly, cryopreserved HepaRG cells were thawed, plated at a density of approximately 100,000 cells/well in HepaRG Thaw, Plate, and General Purpose media (HPRG770, Thermo Fisher Scientific), and incubated for 48 hours. 0.5% DMSO was selected as vehicle control to balance the requisite need of DMSO in HepaRG cultures to maintain differentiation (for example, baseline metabolism, proportions of hepatocytes vs. cholangiocytes), while enabling further hepatic receptor pathway activation (for example, PXR and CAR) in response to chemical exposure. 48 hours after plating, the culture medium was replaced with HepaRG Serum-Free Incudtion Media. Cells were exposed to each test chemical in duplicate and maintained in CO2 incubators for another 48 hours. Chemical plates were thawed to room temperature and 200x concentrations of treatment groups were prepared. 8-point conentration-reponse curves were made with the highest exposure at 100 uM, followed by half-log dilutions, all in 0.5% DMSO. Each test plate contained variouse controls, induction positive controls (1mM phenobarbital), cytotoxicity positive controls ([…] aflatoxin B1), vehicle controls (0.5% DMSO), and total lysis controls (0.5% DMSO). Cell morphology images were taken using an Essen IncuCyte FLR automated microscope, with six 96-well plates imaged in about 24 minutes. Images were captured and exported and JPEG files. Spent culture media was transfered to black-well plates for the LDH assay, and remaining media was sorted at -80 C for later use. Cells were treated with RLT buffer and frozen until shipped for gene expression analysis. Total RNA was isolated from the cell suspension in 75 uL of Buffer RLT (Qiagen, Germantown, MD 20874) by Quintiles/Expression Analysis (Durham, NC) using a custom isolation procedure. Total RNA from each plate well was transferred to a preamplification plate. Fluidigm's 96.96 Dynamic ArrayTM (Fluidigm, Amsterdam, the Netherlands) technology was used for gene expression analyses by quantitative reverse transcription polymerase chain reaction (qRT-PCR, performed by Quintiles/Expression Analysis, Durham, NC)89. Standard TaqManTM Assays (Applied Biosystems/ThermoFisher Scientific, Foster City, CA) were used to assess the expression of 93 genes selected based on their selectivity and sensitivity to important hepatic receptors known to be modulated by environmental chemicals; importance in human hepatocyte functionality; and hepatotoxicity. […]
Regarding `Cc1ccc2ncccc2c1`, the call was inactive. For `Nc1ccc2c(c1)C(=O)c1ccccc1C2=O`, the molecule was classed as inactive. The same measure, in the same setting: the result for `Cc1cc(NC(=O)C(=O)O)cc(C)c1Oc1ccc(O)c2c1CCC2` reads “inactive”. Still for that read-out and setting: the result for `Oc1ccc2c(c1)OC[C@@H](N1CCC(O)(c3ccc(F)cc3)CC1)[C@H]2O` reads “inactive”. Same read-out and setting: the result for `CC1(C)CC(N=C=O)CC(C)(CN=C=O)C1` (stereo not given) reads “inactive”; that for `CCCc1cc(=O)[nH]c(=S)[nH]1`, “inactive”. Regarding `Cc1ccc(N(C)C)cc1`, the molecule was classed as inactive. As for `Cc1ccc(C)c(O)c1C`, the molecule was called inactive. For `CCCCOC(=O)CCCCCCCCC(=O)OCCCC`, the result was inactive. Still for that read-out and setting: the result for `Cc1c(C(=O)O)c(O)cc2c1C(=O)c1c(O)c([C@@H]3O[C@H](CO)[C@@H](O)[C@H](O)[C@H]3O)c(O)c(O)c1C2=O` reads “inactive”; that for `OC[C@@H](O)[C@@H](O)[C@H](O)[C@H](O)CO`, “inactive”; that for `CN1CCN(Cc2cc(-c3ccc4[nH]c(=O)oc4c3)co2)[C@@H](c2ccc(F)cc2)C1`, “inactive”. Regarding `CCCCCCCCCCC`, the outcome was inactive. With `CC(=O)OCCOCCOCCOC(C)=O`, the molecule was called inactive.

On to `CCCCCC(=O)O`, for which the molecule was classed as inactive. On to `NS(=O)(=O)c1cc2c(cc1Cl)NCNS2(=O)=O`, for which the result was inactive. On to `O=[N+]([O-])C(CO)(CO)CO`, for which the call was inactive.

For `C=CCOC(=O)c1ccccc1C(=O)OCC=C`, the result was inactive. As to `CCCCCCC(=O)OCC`, the molecule was called inactive.

Take `c1cc(-c2ccncc2)ccn1`: the molecule was called inactive. Take `Cc1cccc(C)c1O`: the result was inactive.

Take `COc1ccc(C)cc1N`: the outcome was inactive. With `C[Si]1(C)O[Si](C)(C)O[Si](C)(C)O[Si](C)(C)O1`, the result was inactive. Take `COc1cc(C=O)ccc1O`: the molecule was called inactive.

Consider `CCCCN(CCCC)CCCC`, for which the outcome was inactive. Take `CCOC(=O)CCC(=O)OCC`: the outcome was inactive. Take `CC=Cc1ccc(O)c(OC)c1`: the outcome was inactive. As usually defined, the AC50 is the midpoint of the concentration-response curve, whichever way the signal moves. As for `CC1=C(/C=C/C(C)=C/C=C/C(C)=C/CO)C(C)(C)CCC1`, the AC50 is 52.2 µM (active). For `Cc1cc(=O)[nH]c(=S)[nH]1`, the call was inactive. In the case of `O=C(N[C@@H](Cc1ccccc1)[C@@H](O)C(=O)N1C[C@@H](O)[C@@H](O)C1)c1cc2cc(Cl)ccc2[nH]1`, the outcome was inactive.

With `Nc1ccccc1N`, the AC50 was 71 µM (active). Regarding `COC(=O)c1ccc(O)cc1`, the molecule was classed as inactive. On to `COc1ccc2c(c1)c(CC(=O)O)c(C)n2C(=O)c1ccc(Cl)cc1`, for which the outcome was inactive. On the same count and under the same terms, the result for `CCCCCCCCCCCCCCCC` reads “inactive”; that for `Nc1nc(N)c2nc(CNc3ccc(C(=O)N[C@@H](CCC(=O)O)C(=O)O)cc3)cnc2n1`, “inactive”; that for `O=C(O)CCCCC(=O)O`, “inactive”. Take `CCc1c(C(=O)NN2CCCCC2)nn(-c2ccc(Cl)cc2Cl)c1-c1ccc(Br)cc1`: the AC50 was 68.6 µM (active).

`CN[C@H]1CC[C@@H](c2ccc(Cl)c(Cl)c2)c2ccc(S(N)(=O)=O)cc21`: the AC50 is 63.5 µM (active). On to `C1CCC(SSC2CCCCC2)CC1`, for which the result was inactive. Take `Cc1ccc(Cl)cc1`: the molecule was called inactive.
